Compound activity as filed in PubChem.
An excerpt weighted towards active compounds, which were near 13% of everything screened.
RAM network inh – inhibitors of the yeast RAM network, primary screen, dse1pr::URA3 reporter, 5-FOA selection. S. cerevisiae dse1pr::URA3 reporter, 5-FOA growth OD615, 2 d; analog-sensitive cbk1-as2 kinase mutant strain. inhibition, % at 50 µM. 190,000 tested, 1.8% active;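 active means inhibition above a set limit, 3 SD over mean compound inhibition, cut at about 8.4% in these data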;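 further: 0% = DMSO-only wells with no growth and 100% = 10 µM 1-NA-PP1 full growth; inhibition rescues growth on 5-FOA so higher OD means more RAM inhibition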
Lmaj promast – Leishmania major promastigote growth inhibition, primary screen; inhibition, % at 10 µM; 200,000 tested, 9% active; AID 1063, 2008; Leishmania major promastigotes, resazurin fluorescence viability; in the data active means inhibition above about 50%;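 further: promastigotes grown with compound for 44 hours at 28 °C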
CHOP inh – inhibitors of CHOP promoter induction, primary screen, cell-based, unfolded protein response, luciferase reporter | CHO-K1 CHOP-promoter luciferase, tunicamycin-induced, 15-18 h | inhibition, % at 10 µM | 220,000 tested, 3.8% active;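 active means compounds that reduced the stress-induced luciferase reporter signal by more than about 70% of percent inhibition, limit read from the data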;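 further: 0% = tunicamycin plus vehicle and 100% = wells without tunicamycin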
WT yeast gro inh – growth inhibition of WT strain, primary screen, mitochondrial fusion inhibitor project, WT and mutant strains, chemical genetic; 190,000 tested, 2.1% active; AID 1362, 2008; mitochondrial fusion phenotypic screen; inhibition, % at 10 µM; in the data active means inhibition above about 58%; tested in S. cerevisiae
* hit, by the source's call; nt = no result shown.

SMILES	RAM network inh	Lmaj promast	CHOP inh	WT yeast gro inh
COc1ccc(-c2nn(-c3ccccc3)cc2/C=N/Nc2ccc3ccccc3n2)cc1OC	2.0	50.5*	12.8	41.7
COc1ccc(CNCC(=O)Nc2cccc(S(N)(=O)=O)c2)cc1	0.2	-2.6	8.6	-30.9
O=C1C(=O)N(c2ccc(O)cc2)C(c2ccccc2[N+](=O)[O-])/C1=C(\O)c1ccccc1 (stereo unspecified)	nt	nt	-48.4	nt
COc1ccc(CCNC(=O)c2ccccc2SC)cc1	-0.2	5.7	-3.5	-33.5
O=C(N1CCN(c2cccc(Cl)c2)CC1)C1(c2cccs2)CCOCC1	-0.1	10.1	18.6	7.4
Cc1cc(NC(=O)c2sc(Nc3cccc(C(F)(F)F)c3)nc2N)no1	2.9	0.4	10.0	-5.5
COC(=O)N/N=C/c1cn(CCCOc2ccccc2)c2ccccc12	0.8	54.0*	52.0	5.4
CCn1c(Cc2ccccc2)nnc1SCC(=O)Nc1ccccc1O	2.2	-2.1	31.9	6.3
COc1ccccc1NC(NC(=O)c1cccnc1)C(Cl)(Cl)Cl (stereo unspecified)	0.8	16.8	39.5	24.7
CCCC(=O)NCCc1c2n(c3ccc(OC)cc13)Cc1ccccc1-2	nt	nt	-20.8	nt
COc1ccc(/C=C/C(=O)NC(=S)NNC(=O)Cc2cccs2)cc1OC	4.3	98.6*	50.9	6.1
O=C(NCCc1ccccn1)C(F)(F)C(F)(F)C(F)(F)C(F)(F)C(F)(F)C(F)(F)C(F)(F)C(F)F	-0.6	-9.2	-7.0	-5.4
Cc1ccccc1C(=O)O/N=C(\c1ccccc1)c1ccccn1	0.0	-1.8	16.9	16.6
COc1ccc(NC2=CC(c3ccc(F)cc3)N(c3ccc(OC)cc3)C2=O)cc1 (stereo unspecified)	1.8	-3.8	82.2*	7.6
COc1ccc(N2CCN(C(=O)c3ccc(Br)cc3)CC2)c([N+](=O)[O-])c1	2.0	-0.2	9.0	68.7*
Cn1c(=O)[nH]c(=O)c2c1nc(SCCN1CCCCC1)n2Cc1ccccc1	0.3	99.4*	-0.9	-3.1
O=C(c1ccc(COc2ccccc2Br)cc1)N1CCCCC1	2.1	69.8*	44.3	1.7
Clc1ccc(Cn2ncc3c(N4CCCC4)ncnc32)cc1	0.4	3.1	18.0	9.0
c1ccc2nc(N3CCN(Cc4ccc5c(c4)OCO5)CC3)cnc2c1	1.5	1.6	12.8	7.7
CCO[C@@H]1OC(C(=O)NCc2ccccc2)=C[C@H](C2CCCCC2)[C@H]1CCCO	5.3	50.7*	2.2	7.1
COc1ccc(C(C(=O)NC2CCCCC2)N(C(=O)Cc2c[nH]c3ccccc23)c2ccccc2C)cc1OC (stereo unspecified)	2.1	94.8*	37.9	-18.9
CCN1C(c2ccc(F)cc2)=CS/C1=C(\C#N)c1nnc2n1-c1ccccc1SC2	3.4	72.1*	-28.8	0.8
O=S(=O)(NCc1ccccn1)c1ccc(Cl)s1	0.2	2.2	7.5	2.1
CC(C)OCCCNC(=S)Nc1ccc(S(N)(=O)=O)cc1	0.3	-3.9	1.6	-10.1
CC1=CC2=NC(=O)/C(=C\c3ccc(-c4ccc(Cl)cc4)o3)C(=N)N2O1	2.5	5.5	93.0*	5.9
SMILES	RAM network inh	Lmaj promast	CHOP inh	WT yeast gro inh
CCCCOc1cccc(C(=O)NC(=S)Nc2cccnc2)c1	-2.3	51.3*	-15.0	17.9
CN1CCN(c2ccc(Cl)cc2NC(=O)C2COc3ccccc3O2)CC1 (stereo unspecified)	1.5	99.0*	43.5	23.2
O=C(NC(Cc1ccc2c(c1)OCO2)C(=O)NC(Cc1ccccc1)C(=O)O)c1ccccc1 (stereo unspecified)	3.3	88.4*	-2.8	10.5
COc1ccc(-c2csc(Nc3ccc(C)cn3)n2)cc1	0.0	12.2	-37.2	58.1*
COc1ccccc1NC(=O)c1ccc(NC(=O)CN2C(=O)CN(C)C2=O)cc1	1.5	2.5	1.1	-11.5
COc1ccc(CC(=O)Nc2ccc(-c3ccc4nnc(C)n4n3)cc2)cc1OC	6.8	3.4	-10.1	-0.1
C#CC(C)(C)NC(=O)c1ccc(-c2ccccc2F)cc1	nt	nt	10.2	nt
O=C(N/N=C/c1cn(-c2cccs2)nc1-c1ccccc1)c1ccccc1Br	2.7	13.0	28.6	11.6
CCc1nn(CC(=O)Nc2ccc(Br)c(C)c2)c(=N)s1	1.0	6.9	-10.2	16.5
CCN1CCC(NC(=O)Nc2cc(Cl)ccc2OC)CC1	1.3	19.9	0.2	7.2
CCOc1cc(CNCCc2ccc(S(N)(=O)=O)cc2)cc(Cl)c1OCc1ccccc1	0.8	100.5*	70.3*	11.6
CC1CCC(NC(=O)c2ccc(NC(=O)c3ccc(=O)[nH]c3)cc2)CC1 (stereo unspecified)	4.7	-8.5	8.1	12.4
CCCC[C@@H]1CNC(=S)N1CCc1cccc(F)c1	0.1	0.7	21.9	65.1*
O=C(O)CCN1C(=O)c2ccc(Oc3ccc4c(c3)C(=O)N(CCC(=O)O)C4=O)cc2C1=O	10.4*	-3.5	11.2	-10.6
CC(C)/C=C/C(=O)N1CCC(N2CCC(C(=O)N3CCOCC3)CC2)CC1	4.3	3.3	10.9	5.1
Nc1ccc(N2CCN(c3ccc(F)cc3)CC2)cc1	0.9	77.8*	-15.2	4.6
CCCCC(c1nnnn1CC1CCCO1)N1CCN(c2nc3ccccc3s2)CC1 (stereo unspecified)	2.1	98.7*	-5.7	11.1
CCN(CC)CCn1nc2c3c(cccc3c1=O)-c1ccccc1-2	2.2	100.3*	-33.4	25.0
NC(=O)COC(=O)CSc1ccc2ccccc2c1	-0.6	-2.4	11.5	-16.4
CC(=O)N1CC=C2C(C#N)=C(N)C(C#N)(C#N)C(CCc3ccccc3)C2C1 (stereo unspecified)	1.1	30.2	72.6*	-4.0
CCOc1ccccc1OCCN1CCC(Cc2ccccc2)CC1	1.2	99.2*	26.4	9.3
CCOc1ccc(NC(=S)N2CCC(C(N)=O)CC2)cc1	2.6	-5.4	-18.0	0.7
O=C(CN1CCCC1)NC12CC3CC(CC(C3)C1)C2	0.1	50.7*	-19.8	-9.2
O=C(c1ccc(CN2CCc3ccccc3C2)cc1)N1CCN(c2ccc(F)cc2)CC1	nt	2.9	nt	nt
CCOCCSc1nc2c(c(=O)[nH]c(=O)n2C)n1CCCc1ccccc1	1.2	4.8	-6.6	50.1
SMILES	RAM network inh	Lmaj promast	CHOP inh	WT yeast gro inh
CNC(=S)N1CCN(c2ccc(Cl)c(Cl)c2)CC1	-0.8	12.4	23.4	39.8
CC(=O)c1cccc(NC(=O)c2ccc(N(Cc3ccc(C)cc3)S(C)(=O)=O)cc2)c1	5.2	53.2*	-6.7	22.9
c1ccc(-c2csc(N3CCN(c4ccccn4)CC3)n2)cc1	0.7	-3.2	-23.0	62.8*
COc1ccc(C2CC(c3ccc(Br)cc3)=NN2C(=S)Nc2ccccc2)cc1 (stereo unspecified)	4.4	79.0*	-5.3	35.3
Cc1ccc(/C(N)=N/OC(=O)c2ccc(Cl)cc2Cl)cc1	1.9	84.6*	32.0	0.3
COc1ccc(CN2CCN(C(=O)C3CCC(CNS(=O)(=O)c4ccc(C)cc4)CC3)CC2)c(OC)c1OC (stereo unspecified)	-0.6	7.2	17.9	-4.5
CCCC(CCC)c1nc2ccncc2[nH]1	1.1	6.4	17.8	-6.6
CCOC(=O)c1ccc(NC(=S)NCCc2ccccc2F)cc1	0.6	18.7	29.2	58.5*
CCOc1ccc(OCCCCn2cnc3ccccc3c2=O)cc1	-0.7	1.1	47.1	-0.6
CN(C)c1ccc(/C=C/c2nc3ccccc3s2)cc1	7.0	0.4	81.1*	2.9
O=C(CSc1ccc(Cl)cc1)Nc1cccc(NC(=O)c2ccco2)c1	2.6	96.9*	5.3	-11.3
